# Reference: PubChem BioAssay (EPA / NIEHS)
# Values joined by “and” are separate entries in the source; they are usually repeats but may differ in a detail not shown here. Equal values may be shown once. Records with an inconclusive call do not appear. Active and inactive are the calls of the source. How the source made its calls: active means hit-call score of the fitted dose curve at least 0.9, where 1 is the maximum; inconclusive means response in the unintended direction; inactive means score below 0.9.
# Target: Cytochrome P450 2C19 (Homo sapiens) (UniProt P33261)
# Assay: NVS_ADME_hCYP2C19: NovaScreen (NVS) CYP450-related Enzyme Activity (ADME) Assay for human CYP2C19 (AID 2283113);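 on AC50: potency for inhibition seen as loss of fluorescent signal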
# Description: NVS_ADME_hCYP2C19 is a biochemical, single-readout assay that uses extracted gene-proteins from insect cells in a cell-free assay. Measurements were taken 1 hour after chemical dosing in a 96-well plate.NVS_ADME_hCYP2C19 is one of one assay component(s) measured or calculated from the NVS_ADME_hCYP2C19 assay. It is designed to make measurements of enzyme activity, a form of enzyme reporter, as detected with fluorescence intensity signals by Fluorescence technology.Data from the assay component NVS_ADME_hCYP2C19 was analyzed into 1 assay endpoint. This assay endpoint, NVS_ADME_hCYP2C19, was analyzed in the positive analysis fitting direction relative to Acetonitrile as the negative control and baseline of activity. Using a type of enzyme reporter, loss-of-signal activity can be used to understand changes in the enzymatic activity as they relate to the gene CYP2C19. Furthermore, this assay endpoint can be referred to as a primary readout, because this assay has produced multiple assay endpoints where this one serves a enzymatic activity function. To generalize the intended target to other relatable targets, this assay endpoint is annotated to the cyp intended target family, where the subfamily is xenobiotic metabolism.
# Binding assays used specific radioligands (tritiated, iodinated) with non-radioactive competitive displacement ligands in agonist or antagonist protocols (as indicated) and various reference compounds and inhibitors to titrate specific binding to receptors and transporters. Most enzyme assays (CYPs, kinases, phosphatases, proteases, HDACs) used recombinant protein and specific substrates (fluorescence mostly, some colorimetric and radioactive) and inhibitors, followed by a biochemical separation of substrate and product. All assays for the biochemical HTS were initially run in duplicate at a single concentration (10 uM for CYP450 assays and 25 uM for all others). […] Each assay was run with positive and negative controls, and concurrent controls on every plate. The follow-up (secondary) screen tested active chemical-pairs in concentration series, as well as a few additional assays not tested in the primary screen, some selected negative inactives, and several cases re-run in the concentration series for confirmatory purposes.
SMILES,AC50,outcome
COC(=O)c1ccccc1S(=O)(=O)NC(=O)Nc1nc(C)nc(OC)n1,5 µM (active),–
CCC(C)(NC(=O)c1cc(Cl)c(C)c(Cl)c1)C(=O)CCl (stereo not given),–,inactive
CNC(=O)CSP(=S)(OC)OC,2.73 µM (active),–
COc1nn(CSP(=S)(OC)OC)c(=O)s1,0.124 µM (active),–
O=C(O)CCCOc1ccc(Cl)cc1Cl,12.1 µM (active),–
N#Cc1c(Cl)c(Cl)c(Cl)c(C#N)c1Cl,–,inactive
CC(C)(C)C(O)C(Oc1ccc(Cl)cc1)n1cncn1 (stereo not given),1.29 µM (active) and 1.71 µM (active) and 1.18 µM (active),–
Cc1[nH]c(=O)n(C(C)(C)C)c(=O)c1Cl,6.8 µM (active),–
CC1(C)C(C=C(Cl)Cl)C1C(=O)OC(C#N)c1ccc(F)c(Oc2ccccc2)c1 (stereo not given),13.5 µM (active),–
Oc1ccc(Cl)cc1Cc1ccccc1,3.27 µM (active) [middle of 7 runs],–
CCN(CC)C(=O)SCc1ccc(Cl)cc1,10 µM (active),–
COP(=S)(OC)Oc1ccc([N+](=O)[O-])cc1,0.25 µM (active),–
CCOCN(C(=O)CCl)c1c(C)cccc1CC,5.09 µM (active),–
O=S1OCC2C(CO1)C1(Cl)C(Cl)=C(Cl)C2(Cl)C1(Cl)Cl (stereo not given),1.64 µM (active),–
O=C1c2ccccc2C(=O)N1SC(Cl)(Cl)Cl,–,inactive
C[C@H]1[C@H](c2ccc(Cl)cc2)SC(=O)N1C(=O)NC1CCCCC1,7.38 µM (active),–
O=S(=O)(O)C(F)(F)C(F)(F)C(F)(F)C(F)(F)C(F)(F)C(F)(F)C(F)(F)C(F)(F)F,5.18 µM (active) [middle of 5 runs],–
CC(C)(C)C(O)/C(=C\c1ccc(Cl)cc1Cl)n1cncn1 (stereo not given),0.00727 µM (active),–
CCOC1Oc2ccc(OS(C)(=O)=O)cc2C1(C)C (stereo not given),3.56 µM (active),–
CN1CSC(=S)N(C)C1,10 µM (active),–
CC(C)N(C(=O)COc1nnc(C(F)(F)F)s1)c1ccc(F)cc1,1.05 µM (active),–
CC[C@H](C)[C@H]1O[C@]2(C=C[C@@H]1C)C[C@@H]1C[C@@H](C/C=C(\C)[C@@H](O[C@H]3C[C@H](OC)[C@@H](O[C@H]4C[C@H](OC)[C@@H](O)[C@H](C)O4)[C@H](C)O3)[C@@H](C)/C=C/C=C3\CO[C@@H]4[C@H](O)C(C)=C[C@@H](C(=O)O1)[C@]34O)O2 (tested in a mixture with another compound),6.36 µM (active),–
CCCN(CCOc1c(Cl)cc(Cl)cc1Cl)C(=O)n1ccnc1,0.0245 µM (active),–
O=C(O)COc1ccc(Cl)cc1Cl,10 µM (active),–
COP(=S)(OC)Oc1ccc(SC)c(C)c1,2.45 µM (active),–
